According to ChEMBL document CHEMBL4296182, “CO-ADD screening of NIH NCI Diversity Set V”:
For part of these data: Entries with a potency or affinity are not part of this list.

What was measured:
[1] = test system: Staphylococcus aureus; experiment: Antibacterial activity against Staphylococcus aureus MRSA ATCC 43300 (CO-ADD:GP_020); MIC in CAMBH media using NBS plates, by Resazurin F(560/590); format: functional; conditions: Concentration 20 uM, ASSAY_TEST Inhibition of Bacterial Growth, detection method Resazurin, Fluorescence (ex560/em590), MEDIA CAMHB, plate type 384well, CORNING #3640, time 18 hr
[2] = test system: Acinetobacter baumannii; experiment: Antibacterial activity against Acinetobacter baumannii ATCC 19606 (CO-ADD:GN_034); MIC in CAMBH media using NBS plates, by Resazurin F(560/590); format: functional; conditions: Concentration 20 uM, ASSAY_TEST Inhibition of Bacterial Growth, detection method Resazurin, Fluorescence (ex560/em590), MEDIA CAMHB, plate type 384well, CORNING #3640, time 18 hr
[3] = test system: Escherichia coli; experiment: Antibacterial activity against Escherichia coli ATCC 25922 (CO-ADD:GN_001); MIC in CAMBH media using NBS plates, by Resazurin F(560/590); format: functional; conditions: Concentration 20 uM, ASSAY_TEST Inhibition of Bacterial Growth, detection method Resazurin, Fluorescence (ex560/em590), MEDIA CAMHB, plate type 384well, CORNING #3640, time 18 hr
[4] = test system: Klebsiella pneumoniae; conditions: Concentration 20 uM; ASSAY_TEST Inhibition of Bacterial Growth; detection method Absorption (OD600); MEDIA CAMHB; plate type 384well; NBS; CORNING #3640; time 18 hr
[5] = test system: Candida albicans; conditions: 20 µM
[6] = test system: Cryptococcus neoformans; conditions: Concentration 20 uM; ASSAY_TEST Inhibition of Fungal Growth; detection method Resazurin; Absorption (OD600-OD570); plate type 384well; NBS; CORNING #3640

SMILES | Inhibition [1] [%] | Inhibition [2] [%] | Inhibition [3] [%] | Inhibition [4] [%] | Inhibition [5] [%] | Inhibition [6] [%]
O=C(C=C=Nc1ccccc1)C(=O)N=C=Cc1ccccc1 | 7.34 | 5.35 | 5.03 | 25.39 | 6.53 | 5.95
CCCCCc1cccnc1 | 1.69 | -4.62 | 11.47 | 10.71 | 2.3 | -0.18
C[C@H](CCC(=O)O)[C@H]1CC[C@@]2(C)[C@@H]3C(=O)C[C@H]4C(C)(C)[C@@H](O)CC[C@]4(C)[C@H]3C(=O)C[C@]12C | 2.14 | -2.92 | -3.17 | 11.41 | -2.24 | -2.42
CCCCOc1ccc(Nc2cc(Cl)ccc2C(=O)O)cn1 | 11.44 | 0.16 | 4.02 | 9.69 | 10.4 | -7.88
COc1c(NC=O)c2c(c([N+](=O)[O-])c1OC)C(=O)OC2 | 1.34 | 7.55 | 3.05 | 24.74 | 5.38 | 2.82
O=[N+]([O-])c1ccccc1CSc1nc(O)c2nc[nH]c2n1 | 26.98 | 9.09 | 5.06 | 15.06 | 1 | -13.62
Cc1ccc(C#CC(C)(O)C(C)(C)C)cn1 (stereo not given) | 4.47 | 10.01 | 1.4 | 18.58 | 7.24 | -1.46
OCCN1CCSC1=S | 15.14 | -9.39 | 8.07 | 16.39 | 1.12 | -6.82
Cc1cc(OCCCCOc2ccc(C#N)cc2)ccc1[N+](=O)[O-] | 20.1 | 6.74 | 2.94 | 7.99 | 7.31 | -12.2
c1ccc(-c2cn3ccccc3n2)cc1 | 26.82 | -4.96 | 13.79 | 17.46 | -0.09 | -2.58
CC(C)(CO)N1CCN(C(S)=Nc2ccccc2)CC1 | -0.05 | 2.01 | -1.36 | 29.13 | 8.13 | -5.08
Nc1ccc(/N=N/c2ccccc2Cl)c(N)n1 | 4.22 | -1.2 | 2.51 | 18.4 | 14.2 | -16.58
CC1=CC(C)(C(Cl)(Cl)Cl)C(C)=C/C1=N/O (stereo not given) | 1.65 | -20.29 | 8.83 | 12.76 | 4.85 | -11.97
O=C(Nc1ccc(C2=NCCCN2)cc1)Nc1ccc(C2=NCCCN2)cc1 | 7.85 | 9.82 | -5.49 | 24.63 | 1.67 | -6.84
Nc1cc(Nc2ccc(Br)cc2)nc(N)n1 | 4.17 | 10.22 | -12.19 | 18.33 | 4.62 | -4.88
Nc1cc(O)nc2ncnn12 | 9.25 | -2.47 | 7.96 | 6.69 | -0.84 | -4.53
Nc1ccc(C(=O)Nc2ccc(Nc3ccncc3)cc2)cc1 | -3.72 | 6.97 | -13.54 | 10.04 | 2.67 | -0.31
O=[N+]([O-])c1c(N2CCN(CCO)CC2)nc2ccccn12 | 9.01 | -8.14 | 6.29 | 3.38 | -0.65 | -4.29
OCc1cc(O)c(CO)nn1 | -17.8 | -1.67 | -7.33 | 4.1 | -0.36 | 1.1
Nc1ccc(N/C(S)=N/c2ccccc2)cc1 | 15.05 | 4.29 | 7.29 | 5.43 | 1.8 | -4.63
O=C(c1ccccc1)c1ccc(-c2ccc(O)cc2)cc1 | -4.49 | -14.62 | 8.24 | 15.69 | 6.54 | -10.56
O=C(O)CCN1c2ccccc2Sc2ccccc21 | 8.2 | -9.93 | 16.66 | 14.48 | 16.7 | -15.83
O=[N+]([O-])c1ccc(Sc2ncccn2)c([N+](=O)[O-])c1 | -0.05 | -11.01 | 5.58 | 8.38 | 12.9 | -3.06
O=[N+]([O-])c1cc(-c2cccnc2)[nH]n1 | -4.13 | -4.27 | 2.34 | 30.86 | 1.12 | -1.42
O=S1(=O)CCC(N(/N=C/c2ccco2)c2ccccc2)C1 (stereo not given) | 6.29 | -4.36 | -3.36 | 6.93 | -2.37 | -1.06
